The structures appear in SMILES notation. In all, about 2,300 compounds went through this assay and about 1,000 (43%) were called active. No rule for the calls is given here. So high a share suggests a set chosen from earlier hits. The list shows a part of the results. Entries with a potency or affinity are not part of this list.

The values below come from PubChem BioAssay AID1985 (Southern Research Specialized Biocontainment Screening …, 2009).

The nature of this experiment: modified counter assay using GFP fluorescence, PhoP regulon inhibitor project, dose response (AID 1985). The settings on record: S. Typhi, 4 h; series mostly up to 150 µM.
Take `C=CCn1c(O)c(N=NC(=O)c2cccnc2)c2cc(Br)ccc21`: the molecule was classed as inactive.
In the case of `O=C(N/N=C/c1cccc(OCc2ccccc2)c1)c1cccs1` it was “inactive”; in that of `CCOC(=O)c1ccccc1-n1c(C)cc(C2N=C(N)Nc3nc4ccccc4n32)c1C` (stereo not drawn), “inactive”.
The same measure for `NC1=NC(c2cccc(O)c2)n2c(nc3ccccc32)N1` (stereo not drawn): “inactive”; for `Cc1cc(C)c(S(=O)(=O)Nc2ccccc2C(=O)OCC(=O)NCc2ccccc2)c(C)c1`: “inactive”.
In the case of `NC(=O)c1ccsc1NC(=O)c1ccc2c(c1)CCCC2` it was “inactive”.
As for `COc1ccc(N2CCN(c3cc(C)c4ccc(O)cc4n3)CC2)cc1`, the molecule was called inactive.
The same measure for `CCOC(=O)C(CC)Sc1ccc2nnc(-c3cccnc3)n2n1` (stereo not drawn): “inactive”.
In the case of `COc1ccc(OC)c(C2=NO[C@@H]3C(=O)N(c4cc(Cl)ccc4OC)C(=O)[C@H]23)c1` it was “inactive”.
In the case of `Fc1cccc(NC(=S)NCc2ccc(Cl)cc2)c1` it was “inactive”.
Regarding `O=[N+]([O-])c1cccnc1S(=O)(=O)c1ccccc1`, the call was inactive.
In the case of `CCCCCNc1nc(N2CCCC2)c2c(c1C#N)CCN(C)C2` it was “inactive”; in that of `O=C(NCCO)C(=O)c1c(-c2ccc(Cl)cc2)cc2ccccn12`, “inactive”; in that of `COCCn1c(SCC(=O)Nc2nnc(C)s2)nnc1-c1c[nH]c2ccccc12`, “inactive”.
In the case of `CCCCNC(=O)NS(=O)(=O)c1ccc(C(=O)OC)o1` it was “inactive”.
The same measure for `CCC(Sc1nc2ccncc2[nH]1)C(=O)Nc1ccc(C)c(Cl)c1` (stereo not drawn): “inactive”; for `O=C(Cc1ccccc1)NCC(=O)Nc1cccc(Cl)c1`: “inactive”; for `Cc1cccc(NC(=O)CSc2nc3c([nH]c4ccccc43)c(=O)n2C)c1`: “inactive”.
Turning to `Cc1cnc(C(=O)OCC(=O)Nc2cccc(Cl)c2)cn1`, the result was inactive.
For the molecule `Nn1cnnc1SCC(=O)Nc1ccc(C2CCCCC2)cc1`, the molecule was called inactive.
The same measure for `O=C(COc1ccc(Cl)cc1)Nc1cccc(-c2ccc3nncn3n2)c1`: “inactive”; for `CCCCC(=O)Nc1ccc(F)c(Cl)c1`: “inactive”.
On to `Cc1ccc(NC(=O)c2cc(NC(=O)CCCC(=O)O)ccc2Cl)cc1Cl`, for which the outcome was inactive.
In the case of `CCS(=O)(=O)N1CCN(C2CCC(c3ccccc3)CC2)CC1` (stereo not drawn) it was “inactive”; in that of `C[N+]12CN3CN(CN(C3)C1)C2`, “inactive”; in that of `CCOC(=O)c1ccc(NC(=O)CSC(=S)N2CCOCC2)cc1`, “inactive”.
With `CC1CCN(CCC(=O)Nc2ccc(Cl)cc2)CC1`, the molecule was called inactive.
The same measure for `COCc1[nH]nc2c1C(c1c(F)cccc1Cl)C(C#N)=C(N)O2` (stereo not drawn): “inactive”.
In the case of `CCOC(=O)c1cnn2c1[nH]c(=O)c1ccccc12` it was “inactive”; in that of `O=C(CCC(=O)Nc1nnc(C2CCCCC2)s1)NCC1CCCO1` (stereo not drawn), “inactive”.
The same measure for `CCCC1C(c2ccc(OC)cc2)C(C#N)(C#N)C2(C#N)CC1(N)NC2=O` (stereo not drawn): “inactive”.
Regarding `COc1ccc(C2CC(=O)N3CN(Cc4ccco4)CSC3=C2C#N)cc1` (stereo not drawn), the result was inactive.
The same measure for `CC(C)c1cc(C(=O)Nc2ccc3c(c2)OCO3)no1`: “inactive”; for `CCOC(=O)c1sc(N)c(C(=O)OC)c1C`: “inactive”; for `Cc1nc2ccccc2nc1N/N=C/c1ccc(O)cc1O`: “inactive”.
The same measure for `Cc1cc(C=O)c(O)cc1O`: “inactive”; for `Oc1ccc(C=Nc2cccc3ncccc23)c(O)c1`: “inactive”.
In the case of `Cc1oc(/N=C/c2ccc(O)cc2O)c(C#N)c1C` it was “inactive”; in that of `Oc1ccc(C=NC2CCCCC2)c(O)c1`, “inactive”; in that of `Oc1ccc(C=Nc2ccc3ncccc3c2)c(O)c1`, “inactive”.
For `CCOc1ccccc1NC1=NC2CS(=O)(=O)CC2S1` (stereo not drawn), the call was inactive.
In the case of `Cc1ccc(-c2cc(N)nc(-c3ccccc3)c2)cc1` it was “inactive”; in that of `O=C(CN(C(=O)CNS(=O)(=O)c1ccccc1)C1CCCC1)NCc1ccco1`, “inactive”.
The same measure for `COc1cccc(NC(=O)N2CCCC(C(=O)Nc3ccccc3OC)C2)c1` (stereo not drawn): “inactive”.
The same measure for `CCN1CCN(c2cc(C)c3cc(NC(=S)N4CCN(c5ccccc5F)CC4)ccc3n2)CC1`: “inactive”; for `COc1ccccc1NC(=O)CN1CCN(c2ccccc2)CC1`: “inactive”; for `O=S(=O)(Nc1cccc(-c2cn3c(n2)SCC3)c1)c1ccc(F)cc1F`: “inactive”.
As for `CC(=O)c1ccc(OC(=O)c2cc3ccccc3oc2=O)cc1`, the molecule was called inactive.
The same measure for `NC(=O)Oc1cccc(OC(N)=O)c1`: “inactive”; for `CCN(CC)c1cc(C)c2cc(NC(=O)c3ccccc3F)ccc2n1`: “inactive”.
In the case of `COc1ccc(-n2cnc3c(sc4nc(N5CCOCC5)c5c(c43)CCCC5)c2=O)cc1` it was “inactive”.
In the case of `O=C(CCCCCn1c(=S)[nH]c2ccc(N3CCOCC3)cc2c1=O)NC1CCN(Cc2ccccc2)CC1` it was “inactive”; in that of `Cc1cc(Cl)ccc1OCC(=O)Nc1nc(-c2cccnc2)cs1`, “inactive”; in that of `CC(C)[C@H](NC(=O)c1ccccc1Cl)C(=O)Nc1nc(-c2ccccn2)cs1`, “inactive”.
With `O=C(Nc1ccncc1)c1cc(-c2ccccn2)nc2ccccc12`, the molecule was called inactive.
In the case of `CC1CC(C)CN(S(=O)(=O)c2ccc3c(c2)oc(=O)n3CC(=O)N(C)Cc2ccccc2)C1` (stereo not drawn) it was “inactive”; in that of `COc1ccccc1Nc1nc(Cl)c(C=O)s1`, “inactive”.
Consider `c1ccc2c(c1)CCc1ccccc1C2=C1CCNCC1`, for which the molecule was classed as inactive.
The same measure for `COc1ccc(Cn2nnnc2C(c2cc3ccc(OC)cc3[nH]c2=O)N2CCC(C)CC2)cc1` (stereo not drawn): “inactive”.
For the molecule `Clc1ccc(CN2CCN(/N=C/c3ccco3)CC2)cc1`, the call was inactive.
In the case of `CCOc1ccc(N2C(=O)S/C(=C\c3ccc(O)c(OC)c3)C2=O)cc1` it was “inactive”.
In the case of `Fc1ccc(NC(=S)Nc2cc(-c3ccccc3)[nH]n2)cc1Cl` it was “inactive”; in that of `C/[N+]([O-])=C1\Cc2ccccc2C1=O`, “inactive”; in that of `COc1ccc(CCN(C(=O)C(F)(F)F)C(C(=O)NC2CCCC2)c2cccs2)cc1` (stereo not drawn), “inactive”.
In the case of `O=C(O)c1cccc(NC2=Nc3cccc4cccc2c34)c1` it was “inactive”; in that of `Cc1cc(C)c2c(N)c(C(=O)c3ccc(Cl)c(Cl)c3)sc2n1`, “inactive”; in that of `COc1ccc(Cl)cc1N(C)C(=O)CCNC(=O)Cn1cnc2ccccc2c1=O`, “inactive”.
`COc1ccc(Nc2cc(C)nc(NCc3ccccc3)n2)cc1`: the outcome was inactive.
In the case of `Cc1cc(N2CCC(C)CC2)nc(NCc2ccccc2)n1` it was “inactive”.
In the case of `CN(C)C=NC(=O)c1cc(C(=O)c2ccc(Cl)cc2Cl)c[nH]1`, the result was inactive.
In the case of `CCN(CC)CCN(C(=O)c1cccc([N+](=O)[O-])c1)c1nc2ccc(OC)cc2s1` it was “inactive”; in that of `O=C(COc1ccc(Br)cc1CNCCc1ccccc1)NCc1ccccc1`, “inactive”; in that of `C=CCOc1ccc(Cl)cc1CNC1CCCC1`, “inactive”.
With `CC(=O)c1c(C)[nH]c(C(=O)OCC(=O)NCC(C)C)c1C`, the result was inactive.
In the case of `Cc1c(CN(C)C)c2c(n1Cc1ccccc1)C(=O)c1ccc(Br)cc1-2` it was “inactive”; in that of `NC(=O)c1ccc[n+]([C@H]2O[C@@H](COP(=O)([O-])OP(=O)(O)OC[C@H]3O[C@@H](n4cnc5c(N)ncnc54)[C@H](O)[C@@H]3O)[C@H](O)[C@@H]2O)c1`, “inactive”.
Turning to `CCOC(=O)C(NC(=O)c1cccnc1)(Nc1cccc(C)n1)C(F)(F)F` (stereo not drawn), the result was inactive.
On to `Cn1c(=O)c(=O)n(C)c2cc(S(=O)(=O)N3CCc4ccccc43)ccc21`, for which the call was inactive.
In the case of `COc1ccc(-c2nc3cc(NC(=O)Cc4ccc(OC)c(OC)c4)ccc3o2)cc1` it was “inactive”; in that of `COC(=O)c1cc2oc(C)cc2n1CC(=O)Nc1ccc(C)c(C)c1`, “inactive”; in that of `CC(C)OC(=O)Cn1c(=O)sc2ccccc21`, “inactive”.
In the case of `CC(=O)Nc1ccccc1-c1nc2ccc(C(=O)N3CCN(c4cc(C)ccc4C)CC3)cc2[nH]c1=O` it was “inactive”; in that of `COc1ccc(Cl)cc1C(=O)C1CCCN(CCO)C1` (stereo not drawn), “inactive”; in that of `COc1c(Br)cc2c(C)c(C(=O)N3CCOCC3)oc2c1Br`, “inactive”.
As for `CCCCCCOc1ccc(CN2CCN(CC)CC2)cc1`, the call was inactive.
In the case of `CCCN(CCC)c1nc(C)cc(C(C#N)c2nc3ccccc3o2)n1` (stereo not drawn) it was “inactive”; in that of `CN(CC(=O)NCc1ccncc1)S(=O)(=O)c1ccccc1`, “inactive”; in that of `O=c1cc(-c2ccc(Cl)cc2)[nH][nH]1`, “inactive”.
As to `Cc1cc(N=Nc2ccccc2)c(NCC(O)C(O)C(O)CO)cc1C` (stereo not drawn), the result was inactive.
The same measure for `O=C1c2ccccc2C(=O)N1CCCP(=O)(O)CCc1ccccc1`: “inactive”; for `Cc1ccc(C)c(N/C(N)=N/c2nc(C)cc(C)n2)c1`: “inactive”; for `Cc1cc(C)c(-n2nnnc2SC(C)C)c(C)c1`: “inactive”.
The same measure for `Cc1ccccc1N1C(N)=NC(N)=NC1(C)C`: “inactive”.
In the case of `COc1cc(/C=N/N(C)S(=O)(=O)c2ccc(C)cc2)cc([N+](=O)[O-])c1O` it was “inactive”; in that of `COc1ccccc1CNC(=O)Cn1c(=O)oc2cc(S(=O)(=O)N3CCCC3)ccc21`, “inactive”.
For the molecule `CCCCN1/C(=C/c2cccc[n+]2C)Sc2cc(NC(C)=O)ccc21`, the outcome was inactive.
For `CCCCc1cc(=O)oc2cc(C)c(CN3CCCC3)c(O)c12`, the result was inactive.
On to `O=C(NC(O)C(=O)c1ccccc1)c1ccc(F)cc1` (stereo not drawn), for which the call was inactive.
Consider `O=C(/C=C/c1ccc(Cl)cc1Cl)NCc1ccncc1`, for which the result was inactive.
The same measure for `COc1ccccc1/C=C/C(=O)Nc1cccc(C(C)=O)c1`: “inactive”; for `Cc1ccc(N2C(N)=C(C#N)C(c3cccnc3)C3=C2CC(C)(C)CC3=O)cc1` (stereo not drawn): “inactive”.
In the case of `OCCCCNCc1ccc(OCc2ccccc2Cl)cc1` it was “inactive”.
In the case of `CCOc1cc(CNC(C)(C)CO)cc(Br)c1OCc1ccc(Cl)cc1Cl` it was “inactive”; in that of `COc1cc(CNC2CCCC2)cc(Cl)c1OCc1ccccc1Cl`, “inactive”; in that of `CCOC(=O)c1c(C)[nH]c(C(=O)CN2C(=O)NC(C)(c3ccc4ccccc4c3)C2=O)c1C` (stereo not drawn), “inactive”.
On to `Cc1cc(=O)oc2ccc(OCC(=O)N3CCC(C)CC3)cc12`, for which the result was inactive.
In the case of `O=C(O)COc1ccc(F)cc1Br` it was “inactive”; in that of `O=C(COc1ccc(Cl)cc1)N1CCN(C2CCCC2)CC1`, “inactive”.
In the case of `CC1CC1C(=O)Nc1nc2ccc(S(C)(=O)=O)cc2s1` (stereo not drawn) it was “inactive”; in that of `CCOC(=O)Cc1csc(NC(=O)c2ccc(S(=O)(=O)N3CCCC3)cc2)n1`, “inactive”; in that of `Cc1ccc(-c2nc(C(=O)NCCCN(C)C)cc3c2[nH]c2ccccc23)cc1`, “inactive”.
In the case of `O=C(Cn1cnc2cc([N+](=O)[O-])ccc2c1=O)Nc1ccccc1Cl` it was “inactive”.
For the molecule `O=C(Nc1nccs1)c1ccc(Cl)cc1[N+](=O)[O-]`, the result was inactive.
